In all, about 39,000 compounds went through this assay and about 3,300 (8.5%) were called active. The sample holds actives, similar compounds and a random draw of the others, so the mix is not that of the screen.
Test system: HepG2
Experiment: cytotoxicity call (relative viability < 0.9)
Details: 10 µM

| SMILES | cytotoxicity call |
| --- | --- |
| COc1ccc(S(=O)(=O)Nc2cccc3c2O[C@H](CN(C)S(C)(=O)=O)[C@H](C)CN([C@H](C)CO)C3=O)cc1 | inactive |
| C[C@H]1CN([C@@H](C)CO)C(=O)Cc2cc(NC(=O)Nc3cc(Cl)cc(Cl)c3)ccc2O[C@H]1CN(C)S(=O)(=O)c1ccc(Cl)cc1 | active |
| Cc1noc(C)c1S(=O)(=O)N(C)C[C@H]1Oc2ccc(NC(=O)Cc3cn(C)c4ccccc34)cc2CC(=O)N([C@H](C)CO)C[C@@H]1C | inactive |
| C[C@H]1CN([C@@H](C)CO)C(=O)c2cc(NC(=O)Nc3ccccc3)ccc2O[C@H]1CN(C)Cc1ccc(Cl)c(Cl)c1 | active |
| COc1ccc(NC(=O)N2C[C@@H](O)COC[C@@H]3O[C@@H](CC(=O)NCc4ccccc4OC)CC[C@H]32)cc1 | inactive |
| C[C@H]1CN([C@@H](C)CO)C(=O)c2cc(NC(=O)C3CC3)ccc2O[C@H]1CN(C)C(=O)NC1CCCCC1 | inactive |
| COc1ccc(S(=O)(=O)N(C)C[C@@H]2OCCCC[C@H](C)Oc3ccc(NC(=O)C4CCCCC4)cc3C(=O)N([C@H](C)CO)C[C@@H]2C)cc1 | inactive |
| C[C@H](CO)N1C[C@H](C)[C@H](CN(C)C(=O)Nc2ccccc2C(F)(F)F)OCc2ccccc2-c2c(n(C)c3ccccc23)C1=O | inactive |
| COc1cc(C=CC(=O)O)ccc1O | inactive |
| C[C@@H]1CCCCO[C@H](CN(C)CC2CCCCC2)[C@H](C)CN([C@H](C)CO)C(=O)c2cc(NC(=O)Nc3ccc4c(c3)OCO4)ccc2O1 | inactive |
| C[C@H](CO)N1C[C@H](C)[C@@H](CN(C)C(=O)NC2CCCCC2)Oc2ccc(NS(C)(=O)=O)cc2CC1=O | inactive |
| COc1cccc(S(=O)(=O)N(C)C[C@H]2Oc3ncc(C#CCC(C)C)cc3C(=O)N([C@H](C)CO)C[C@H]2C)c1 | inactive |
| C[C@@H]1CCCCO[C@@H](CN(C)C(=O)Nc2ccc3c(c2)OCO3)[C@@H](C)CN([C@H](C)CO)C(=O)c2cc(NC(=O)Nc3ccccc3)ccc2O1 | inactive |
| Cc1cnc(CNC(=O)c2c(=O)c3ccc(N4CCCN(C)CC4)nc3n3c2sc2ccccc23)cn1 | inactive |
| O=C(Cc1cccs1)N1c2ccccc2Sc2ccccc21 | active |
| CC[C@@H](C)SSc1ncc[nH]1 | inactive |
| N#CCOc1cccc2ccccc12 | inactive |
| NC(Cc1c[nH]c2ccccc12)C(=O)O (stereo unspecified) | inactive |
| COc1ccc(CN(C)C[C@H]2OCCCC[C@H](C)Oc3ccc(NC(=O)Nc4ccc5c(c4)OCO5)cc3C(=O)N([C@@H](C)CO)C[C@H]2C)cc1 | active |
| C[C@@H]1CN([C@H](C)CO)C(=O)c2cccc(NC(=O)c3ccno3)c2O[C@H]1CN(C)S(=O)(=O)c1cccs1 | inactive |

| SMILES | cytotoxicity call |
| --- | --- |
| O=C(C[C@@H]1CC[C@H](NC(=O)CN2CCOCC2)[C@H](CO)O1)NCCc1ccccc1 | inactive |
| O=C(Nc1ccc(-c2nc3ccc(NC(=O)c4ccccc4[N+](=O)[O-])cc3[nH]2)cc1)c1ccccc1[N+](=O)[O-] | active |
| O=C(C[C@H]1C=C[C@H](NC(=O)CN2CCOCC2)[C@@H](CO)O1)NCCc1ccccc1 | inactive |
| O=C(C[C@@H]1C[C@@H]2c3cc(NC(=O)C4CCOCC4)ccc3O[C@@H]2[C@@H](CO)O1)NCc1cc(F)ccc1F | inactive |
| CCc1nc2ccc(C(=O)NCc3ccccc3OC)cn2c1N(CC)Cc1cccc(Br)c1 | inactive |
| CC(=O)OC1C(=O)C2(C)C(O)CC3OCC3(OC(C)=O)C2C(OC(=O)c2ccccc2)C2(O)CC(OC(=O)C(O)C(NC(=O)c3ccccc3)c3ccccc3)C(C)=C1C2(C)C (stereo unspecified) | active |
| C[C@H]1CN([C@@H](C)CO)C(=O)Cc2cc(NC(=O)Nc3ccc(C(F)(F)F)cc3)ccc2O[C@H]1CN(C)Cc1ccc(Cl)c(Cl)c1 | active |
| C[C@H]1CN([C@@H](C)CO)C(=O)Cc2cc(NC(=O)Cc3cn(C)c4ccccc34)ccc2O[C@@H]1CN(C)C(=O)Nc1ccc(C(F)(F)F)cc1 | inactive |
| O=C(CCCCCNC(=O)OCc1ccc(CO[C@H]2C[C@@H](c3ccc(C(F)(F)F)cc3)C=C(C(=O)N3CCN(Cc4ccc5c(c4)OCO5)CC3)O2)cc1)NO | inactive |
| COc1cccc(C#Cc2cnc3c(c2)C(=O)N([C@H](C)CO)C[C@H](C)[C@@H](CN(C)C(=O)C2CCC2)O3)c1 | inactive |
| C[C@@H]1O[C@@H](O[C@H]2[C@H](Oc3cc(O)c(C(=O)CCc4ccc(O)cc4)c(O)c3)O[C@H](CO)[C@@H](O)[C@@H]2O)[C@H](O)[C@H](O)[C@H]1O | inactive |
| CN1C(=O)c2cc(NS(C)(=O)=O)ccc2OC[C@@H]2O[C@H](CC(=O)N3CCOCC3)CC[C@@H]21 | inactive |
| C[C@H](CO)N1C[C@H](C)[C@@H](CN(C)Cc2ccc(C(F)(F)F)cc2)OCCCC[C@H](C)Oc2ccc(NC(=O)CCCN(C)C)cc2C1=O | inactive |
| O=C(c1cn(Cc2cncn2Cc2ccc(Br)cc2)cc1-c1cccc2ccccc12)N1CCOCC1 | active |
| Cc1noc(C)c1NC(=O)Nc1ccc2c(c1)C(=O)N([C@@H](C)CO)C[C@H](C)[C@H](CN(C)Cc1ccc(C(F)(F)F)cc1)OCCCC[C@@H](C)O2 | inactive |
| NCc1nnc2n1CCCCC2 | inactive |
| C[C@H]1CN([C@@H](C)CO)S(=O)(=O)c2ccc(C#Cc3ccc(F)cc3)cc2O[C@@H]1CN(C)C(=O)CN(C)C | inactive |
| C[C@H](CO)N1C[C@H](C)[C@@H](CN(C)Cc2ccccc2)Oc2ccc(NC(=O)Nc3cccc4ccccc34)cc2CC1=O | active |
| C[C@@H]1CN([C@@H](C)CO)C(=O)c2cc(NC(=O)Cn3cnnn3)ccc2O[C@H]1CN(C)C(=O)Nc1ccc2c(c1)OCO2 | inactive |
| Cc1cccc(S(=O)(=O)N2C[C@H](O)COC[C@@H]3O[C@@H](CC(=O)NCCCN4CCOCC4)CC[C@H]32)c1 | inactive |
